Laboratory results published in ChEMBL document CHEMBL3988442, “University of Dundee, Small-Polar-MMV Screening Library” (2021).
About 13,000 (27%) of roughly 48,000 compounds showed an effect of 50% or more. The list shows a part of the results.

tested on: Wolbachia pipientis; assay: Anti-Wolbachia Cell-Based Screen; assay type: functional; design: scale not given: in the data most compounds retested in dose-response had high values; conditions: 5 µM

Compound	Percent Effect [%]
CCOC(=O)NCc1nn(CCN2CCCC2)c(=O)c2ccccc12	108
COc1ccc2cc(C(=O)N3CC[C@H](CO)[C@H](O)C3)n(C)c2c1	-6.471
CS(=O)(=O)c1ccc(C(=O)N2CCCC(n3ccnc3)C2)cc1 (stereo unspecified)	96.86
CCc1ncc(CNC2CC(=O)N(CCc3cccc(Cl)c3)C2)cn1 (stereo unspecified)	-5.676
COCC(=O)N[C@H](C(=O)NC(C)c1cc(C)ccc1C)C(C)C (stereo partly specified)	-5.803
Cc1ccc(C(=O)NS(C)(=O)=O)cc1-n1cccc1	119
CC(C)[C@H]1CN(S(C)(=O)=O)C[C@@H]1NC(=O)c1ccnc(N)c1	-108.5
CC(C)(C)c1cc(NC(=O)CN2CCCC2Cn2cncn2)on1 (stereo unspecified)	8.198
O=C(c1ccco1)N1CCCC2(CCN(CCN3CCCC3)C2=O)C1 (stereo unspecified)	0.2637
CC(=O)N1CCC(NCc2cccnc2N(C)Cc2ccccc2)CC1	-20.17
CNc1cncc(C2CCCN2C(=O)c2ccc3oc(C)cc3c2)n1 (stereo unspecified)	6.468
CCn1c(N)nc2cc(C(=O)NCCc3sccc3C)cnc21	9.086
CN(CCCc1cnn(C)c1)C(=O)C1CCOC1 (stereo unspecified)	-24.42
Cc1nc(CC(C)C)cc(C(=O)N2C[C@@H](N(C)C)[C@H](C(C)C)C2)n1	-16.81
CCNC(=O)c1nnn(Cc2ccccc2)c1OC	0.7251
CC(C)N1CCc2ncn(C)c2C1C(=O)N1CCOCC1.O=C(O)C(F)(F)F (stereo unspecified)	-11.58
COc1ccc(CN(C(=O)CCC(C)C)c2cnn(C)c2)c(OC)c1	-10.12
O=C(CCc1ccco1)NCC1CCCN1c1cccnn1 (stereo unspecified)	2.662
Cn1ccnc1C(=O)N[C@@H]1CN(Cc2cccs2)[C@@H]2CCCO[C@@H]21.O=C(O)C(F)(F)F	-0.1124
Cc1cc(NC(=O)CN2C(=O)CC(C)(C)c3ccccc32)no1	116.9
Cc1cccc2[nH]c(C3CCCN3Cc3ccc(CO)o3)nc12 (stereo unspecified)	-7.499

Compound	Percent Effect [%]
Cn1nccc1CNC(=O)NC1CCN(c2ncccc2Cl)C1 (stereo unspecified)	-9.354
O=C(Nc1cccc2c1CCCC2)c1cccc(CN2CC[C@H](O)C2)c1	-13.79
O=C1C[C@H]2CC[C@@H](CN1)N2C(=O)Cc1ccsc1	116.9
O=C(c1ccoc1)N1CCn2cnc(COCC3CC3)c2C1	-6.66
O=C(NCc1ccccc1CN1CCCC1=O)Nc1nncs1	-15.38
Cn1nnc2c1CCN(S(C)(=O)=O)C2COCc1ccccc1 (stereo unspecified)	-3.39
Cc1nc(CO[C@@H]2CN(Cc3cnn(C)c3)[C@@H]3COC[C@@H]32)cs1.O=C(O)C(F)(F)F	-7.827
C[S+]([O-])c1nncn1CC(=O)c1ccc2c(c1)CCO2 (stereo unspecified)	-1.094
O=C(Cn1nnc(-c2cc3ccccc3o2)n1)N1CCOCC1	-8.281
O=C(CCC(=O)N1CCOCC1c1ccccc1)c1cccs1 (stereo unspecified)	-0.4955
CCOC(=O)CN1CCC2(CCCN(CCOc3ccccc3)C2)C1 (stereo unspecified)	101.8
O=c1[nH]nc(C2CC2)n1-c1cccc(Cl)c1	12.75
CCOc1cc(=O)n2c(c1C(=O)OCc1ccc(C)cc1)CCCC2	83.47
CS(=O)(=O)N1CCN(c2ccnc(N3CCCC3)n2)CC1	-2.838
CC(C)c1nccn1C1CCCN(C(=O)c2cnc[nH]2)C1 (stereo unspecified)	-3.09
O=C(N1CCOCC1)N1CCC(Nc2ccncn2)CC1	6.366
O=C(C1CCOC1)N1CCN(Cc2ccncc2)c2ncccc2C1 (stereo unspecified)	109.7
COCC1CN(C(=O)COc2ccccc2)Cc2cn(C)nc21.O=C(O)C(F)(F)F (stereo unspecified)	-8.714
O=C(NCCC(=O)N1CCCCCC1)c1c(O)cc(F)cc1F	4.152
NC(=O)c1cccc(CC2CCN(C(=O)CCCN3CCOCC3)C2)c1 (stereo unspecified)	-2.023
c1cnc(N2CCc3onc(CN4CCOCC4)c3C2)cn1	102

Compound	Percent Effect [%]
COCCN(Cc1ccoc1)C(=O)c1ccccc1OC	102.9
Cc1cccc(C(=O)NC(CN2CCCC2=O)c2ccccc2)n1 (stereo unspecified)	-6.295
CC(NC(=O)CN(C)C(C)C)c1ccc(Oc2cccnc2)c(F)c1 (stereo unspecified)	102.4
COc1ccc2c(c1)CC(C(=O)N(C)CCCc1cnn(C)c1)CO2 (stereo unspecified)	-3.689
Cn1c(CN2CCCCC2)cc(=O)c(O)c1CN1CCCCC1	95.65
O=C1CCC2(CCCN(C(=O)c3ccc[nH]3)C2)CN1Cc1cccnc1 (stereo unspecified)	-3.42
Cc1nnsc1CN1CCCC1c1nc(-c2ccccc2)no1 (stereo unspecified)	16.39
CN(CC(=O)N1CCN(c2ccccc2F)CC1)c1cnccn1	4.093
CCc1ccsc1C(=O)N1CCS(=O)(=O)CC1	-3.186
O=C1CC(c2ccco2)c2sc(C(=O)O)c(-c3ccccc3)c2N1 (stereo unspecified)	3.632
CN1CCC2(CC1)CN(C)C(=O)C[C@@H]2C(F)(F)F	-12.83
CS(=O)(=O)NC[C@H]1OC[C@H]2CN(Cc3ccsc3)CC[C@H]21.O=C(O)C(F)(F)F	114.3
COc1c(C2CCCN2c2ncnc3ccsc23)c(C)nn1C (stereo unspecified)	5.005
Cc1cc(C)c(CNC(=O)N2CCCC2c2cccn2C)c(=O)[nH]1 (stereo unspecified)	1.985
CC(C)(C)OC(=O)N1CSC[C@@H]1C(=O)NCc1ccsc1	-2.991
Fc1cccc(N2CCCC3(C2)CN(c2ncccn2)CCO3)c1.O=C(O)C(F)(F)F.O=C(O)C(F)(F)F (stereo unspecified)	-1.466
Cc1ccccc1NC(=O)c1cncc(C2CCNCC2)n1.Cl	126.6
O=C(O)c1cc(N2C[C@H](NC(=O)C3CCOCC3)[C@@H](C3CC3)C2)ccn1	-7.348
Cc1cc(N2CCN(Cc3ccccc3)CC(O)C2)cc(C)n1 (stereo unspecified)	-18.63
